In the library only some 14% were active in any assay of this set; here they are far more common.
USP10 block: blocks human USP10 ubiquitin-rhodamine cleavage; Q14694; purified USP10, Ub-rhodamine fluorescence, 60 min; inhibition, % at 20 µM; hit rate 1.1% among 47,000
USP28 block: blocks human USP28 ubiquitin-rhodamine cleavage; hit rate 3% among 47,000; inhibition, % at 25 µM; Q96RU2; purified USP28, Ub-rhodamine cleavage fluorescence, 30 min
USP17 inh: human USP17-like deubiquitinase inhibition; A8MUK1; purified USP17, Ub-rhodamine cleavage fluorescence, 3 h; inhibition, % at 50 µM; hit rate 6.5% among 47,000; AID 1645855
Target sequence (A8MUK1 whole entry, looked up): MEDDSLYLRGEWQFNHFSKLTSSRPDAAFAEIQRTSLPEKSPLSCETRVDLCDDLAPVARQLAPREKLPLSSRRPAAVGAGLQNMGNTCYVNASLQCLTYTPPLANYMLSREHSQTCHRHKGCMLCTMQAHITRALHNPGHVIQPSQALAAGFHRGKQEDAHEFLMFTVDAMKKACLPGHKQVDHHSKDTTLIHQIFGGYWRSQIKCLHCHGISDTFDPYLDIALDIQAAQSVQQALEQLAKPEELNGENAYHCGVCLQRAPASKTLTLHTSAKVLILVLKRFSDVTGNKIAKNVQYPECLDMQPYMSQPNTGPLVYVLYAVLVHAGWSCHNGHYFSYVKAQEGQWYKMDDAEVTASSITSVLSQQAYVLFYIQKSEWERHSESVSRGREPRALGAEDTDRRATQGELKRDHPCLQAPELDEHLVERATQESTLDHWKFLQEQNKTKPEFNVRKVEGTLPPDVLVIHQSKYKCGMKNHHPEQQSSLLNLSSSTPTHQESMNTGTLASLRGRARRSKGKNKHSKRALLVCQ
USP8 block: human USP8 deubiquitinase inhibition; hit rate 4.2% among 47,000; inhibition, % at 20 µM; P40818; purified USP8, Ub-rhodamine cleavage fluorescence, 30 min
USP30 inh: blocks human USP30 ubiquitin-rhodamine cleavage | purified USP30, Ub-rhodamine cleavage fluorescence | AID 1645860 | Q70CQ3 | hit rate 5.3% among 47,000 | inhibition, % at 25 µM
A number is an active result; – = inactive; · = no result given. Cut-off read from the data, not from the text of the source: active = inhibition above about 30%; inactive = the rest.

SMILES	USP10 block	USP28 block	USP17 inh	USP8 block	USP30 inh
Cn1nc(C2CCCN(Cc3cccc(F)c3)C2)c2nccnc21 (configuration not stated)	–	–	–	–	–
Cc1ccc(F)cc1NC(=O)CCCc1c[nH]c2ccccc12	–	–	–	–	–
Cc1ccccc1NC(=O)c1c(O)c2cnn(Cc3ccccc3)c2[nH]c1=O	–	–	35	83	–
CCN(Cc1ccccc1)c1nc2ccccc2nc1NS(=O)(=O)c1cc([N+](=O)[O-])ccc1C	–	–	34	–	–
COc1cc(OC)cc(C(=O)Nc2n[nH]c(C)c2-c2cccc(C)c2)c1	–	–	–	–	–
COc1cccc(CNC(=O)C2CCCN(S(=O)(=O)N3CCCCCC3)C2)c1OC (configuration not stated)	–	–	–	–	–
O=C(CN1C(=O)c2ccccc2Sc2ccc(C(=O)N3CCCC3)cc21)Nc1ccccc1Cl	–	38	52	–	–
CCC/C=C\C#CC/C=C\CCCCCCCC(=O)O	–	69	63	–	–
Cc1ccc2nc(NC(=O)CSc3nnc(-c4ccncc4)n3C3CC3)sc2c1	–	–	57	–	–
COc1cc(-c2ccno2)ccc1S(=O)(=O)Nc1ccccc1Cl	–	60	–	–	–
O=c1ccc(-c2noc(CCc3c[nH]c4ccccc34)n2)c[nH]1	–	42.4	–	–	–
Cc1nn2cnnc2c(C)c1CCC(=O)Nc1ccc(F)cc1F	–	–	–	–	–
C=C1CCC2[C@](C)(CCC[C@]2(C)C(=O)OC)[C@H]1CCc1ccoc1CNC(C)C (some centres not stated)	–	–	–	–	–
Cc1ccc(C)c(Cn2nnc3c(=O)[nH]c(C4CCN(S(=O)(=O)c5ccc(S(=O)(=O)NC6CCCCC6)cc5)CC4)nc32)c1	–	–	–	–	–
O=C(CC1C(=O)N(Cc2cccnc2)c2nc3ccccc3n21)Nc1cccc2ccccc12 (configuration not stated)	–	–	64	–	–
CCc1csc2nc(C)c(NC(=O)COc3ccc(C)cc3)c(=O)n12	–	–	–	–	–
O=C(/C=C/c1cccc2ccccc12)Nc1ccc([N+](=O)[O-])cc1	–	–	–	–	–
Cc1ccc(C)c(C2CC(=O)Nc3c2c(C)nn3-c2nc3ccccc3s2)c1 (configuration not stated)	–	–	–	–	–
O=C(C[C@@H]1CCN2C[C@@H]1CCCOc1ccccc1CNCC2=O)NCc1cccnc1	–	–	–	–	–
CC1Cc2ccccc2N1Cc1cc[nH]c(=O)c1 (configuration not stated)	–	–	–	45	–
CC(C)OC(=O)c1cc2c(ccn2C)n1Cc1ccc2ccccc2n1	–	–	–	56.0	–
CC(C)(C)c1nn(-c2ccccc2)c2[nH]c(=O)c(CNCc3ccco3)cc12	–	–	–	39	–
CCN1CCCn2cc(S(=O)(=O)Nc3cccc(C)c3)cc2C1=O	–	–	–	–	–
COc1cccc(NC(=O)C2Cn3ccnc3C3(CCN(C(C)=O)CC3)O2)c1 (configuration not stated)	–	–	–	–	–
Cc1ccc(Cn2c(C(=O)O)c(CNCc3ccco3)c3ccccc32)cc1	–	–	35	–	–
SMILES	USP10 block	USP28 block	USP17 inh	USP8 block	USP30 inh
COc1cc(C(=O)Oc2ccc3ccc(=O)oc3c2)cc(OC)c1OC	–	–	–	–	45.0
Cc1nn(-c2ccccc2)c(C)c1S(=O)(=O)Nc1cccnc1	–	–	–	–	–
O=C(NCc1cc2ccccc2[nH]1)c1ccc(COc2ccc(Br)cc2)cc1	–	–	–	55	–
CCn1c(SCC(=O)Nc2ccc(C)c(Cl)c2)nnc1-c1ccc2c(c1)OCCO2	–	–	–	31	40
O=C(O)C1=CC(/C=C/c2ccccc2)n2ncc(C(=O)Nc3ccc(F)cc3)c2N1 (configuration not stated)	–	–	–	41.5	–
COc1ccc(C(=O)COC(=O)C(Cc2c[nH]c3ccccc23)NC(=O)c2ccccc2Cl)cc1 (configuration not stated)	–	–	–	–	–
COc1cccc(C(=O)COC(=O)c2cc(=O)[nH]c3ccccc23)c1	–	–	36.8	–	–
O=[N+]([O-])c1cccc(-c2nnc(Cc3cc(F)cc(F)c3)o2)c1	–	–	–	–	–
O=C(Nc1cccc2cccnc12)c1nn(C2CCS(=O)(=O)C2)c2c1CCCC2 (configuration not stated)	–	–	–	–	–
N=C1C(c2nc3ccccc3s2)=C(O)CN1Cc1ccc(F)cc1	–	–	51	33	–
Cc1ccc(S(=O)(=O)N2CCC(C(=O)O)CC2)s1	–	–	–	–	–
O=C(CCc1c[nH]c2ccccc12)Nc1ccc(Br)cc1F	–	42.3	–	–	–
COc1ccc2c(CNCCC3=CCCCC3)c(C(=O)O)n(Cc3ccc(F)cc3)c2c1	–	–	–	–	–
CCCOc1ccc(CNC(=O)C2CCN(c3ccncc3)CC2)cc1	–	34.7	–	–	–
COc1ccc(CNc2ccc(C(=O)OCc3ccccc3F)cc2S(=O)(=O)Nc2cccc(OC)c2)cc1	33	–	–	–	–
CC(/C=C/C=C\C=C\C=C(/C)C(=O)N[C@@H](C)CO)=C\[C@@H](C)[C@@H](O)/C(C)=C/C(C)C	–	–	–	–	–
Cc1nc(SCC(=O)Nc2ccc(C)c(Cl)c2)c2oc3ccccc3c2n1	–	–	43.7	–	39.3
O=C(CN1C(=O)c2cccc3cccc1c23)NCCSCc1ccc(Cl)c(Cl)c1	40	–	–	53	–
Cc1ccc(-c2cc(C(=O)Nc3cc(C)ccc3C)[nH]n2)c(O)c1	–	–	33.7	–	–
O=C(NNS(=O)(=O)c1ccc(F)cc1)C1CCN(S(=O)(=O)c2ccccc2)CC1	–	31.0	–	–	–
COc1ccc(C(=O)/C=C\c2cn(CCC(=O)O)nc2-c2ccc(OC)c(OC)c2)cc1	–	–	–	–	–
CCN(c1ccc(NC(=O)CSc2nccc(=O)[nH]2)cc1)C(C)C	–	–	–	59	–
CC(C)c1nc(CNC(=O)C2CCCCC2)no1	–	–	37	–	–
Cn1ccc2ccn(Cc3nc(-c4ccccn4)no3)c(=O)c21	–	–	–	–	–
O=C(Cn1cc(-c2nc(C3CC3)no2)ccc1=O)Nc1ccccc1F	–	–	–	–	–
SMILES	USP10 block	USP28 block	USP17 inh	USP8 block	USP30 inh
COc1ccc(NC(=O)N2CCCCCC2c2cccs2)cc1OC (configuration not stated)	–	·	–	–	·
Cc1cccc(N2CCN(C(=O)CCn3c(=O)[nH]c4ccccc4c3=O)CC2)c1C	–	–	45.8	–	35.6
Cc1cccc(CNC(=O)CN2C(=O)C3CCCN3C(=O)c3ccc(F)cc32)c1 (configuration not stated)	–	–	–	–	–
COc1ccc(OCc2nn3c(-c4cccc(C)c4)nnc3s2)cc1	–	–	–	–	–
CCOC(=O)Nc1cccc(C(=O)Nc2ccc(N3CCCC3=O)cc2)c1	–	–	–	–	–
COc1ccc(C)cc1NC(=O)C1CC(=O)Nc2nc3ccccc3n21 (configuration not stated)	–	–	70.1	–	–
COCCCn1c(C(=O)N(Cc2ccccc2)Cc2ccccc2)cc2c(=O)n3ccccc3nc21	–	–	–	–	–
COc1ccc(NC(=O)CSc2nc(C)nc3c2oc2ccccc23)c(OC)c1	–	–	–	–	–
